Screening results: PubChem, Sanford-Burnham Center for Chemical Genomics
CYP2C19 act: increases human CYP2C19 enzyme activity | P33261 | recombinant CYP2C19, luciferin-H EGE luminescence; hits give high values; 0 = fully inhibited enzyme, 1 = untreated enzyme | activation factor at 5 µM | 96,000 tested, under 10 active;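 active = activation factor of at least 2 at 5 µM in the primary screen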;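 also: 0 = wells with 2.5 mM tranylcypromine and 1 = vehicle-only wells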
Target sequence (P33261 whole entry, looked up): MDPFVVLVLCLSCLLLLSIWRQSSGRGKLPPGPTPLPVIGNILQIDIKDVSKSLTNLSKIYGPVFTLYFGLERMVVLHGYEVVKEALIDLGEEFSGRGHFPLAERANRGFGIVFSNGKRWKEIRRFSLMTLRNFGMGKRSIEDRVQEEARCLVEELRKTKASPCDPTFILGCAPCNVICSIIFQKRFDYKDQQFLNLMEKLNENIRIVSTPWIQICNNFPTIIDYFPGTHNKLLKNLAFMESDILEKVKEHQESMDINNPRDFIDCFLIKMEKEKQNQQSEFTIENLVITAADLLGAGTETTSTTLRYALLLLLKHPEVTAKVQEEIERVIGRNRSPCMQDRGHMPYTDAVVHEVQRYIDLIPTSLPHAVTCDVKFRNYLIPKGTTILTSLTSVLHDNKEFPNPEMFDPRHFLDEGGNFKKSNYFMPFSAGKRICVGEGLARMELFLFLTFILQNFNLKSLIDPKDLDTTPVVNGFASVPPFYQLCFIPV
CYP2C19 inh: blocks human cytochrome P450 2C19; P33261; CYP2C19 Supersomes, luciferin-H EGE luminescence, 30 min; inhibition, % at 5 µM; hit rate 21% among 96,000; AID 778;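 active = CYP2C19 inhibition above a set limit at 5 µM in the primary screen, cut at about 50% in these data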;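 also: plate controls were negative control wells for no effect and 2.5 mM tranylcypromine positive control for full effect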
CYP2C9 act: activators of human CYP2C9; recombinant CYP2C9, luciferin-H conversion, luminescence; hits give high values; factor 1 = untreated enzyme, 0 = blocked; activation factor at 5 µM; hit rate 1.4% among 96,000;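 active = activation factor of 2 or more for CYP2C9 at a 5 µM dose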;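 also: 0 = sulfaphenazole-blocked wells and 1 = vehicle-only wells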
PLAP act: activators of human placental alkaline phosphatase; P05187; purified PLAP enzyme, luminescent substrate read-out; hits give high values; activation fold at 20 µM; hit rate 1.2% among 96,000; AID 696; in the data active = activation fold above about 2
CYP2C9 inh: human CYP2C9 inhibition. CYP2C9 Supersomes, luciferin-H conversion, luminescence. inhibition, % at 5 µM. hit rate 20% among 96,000;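 active = blocking of liver enzyme CYP2C9 beyond about 50% at 5 µM, limit read from the data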
Active calls of the source: *. In the library only some 31% were active in any assay of this set; here they are far more common.

Cc1ccc(NC(=O)c2cc(-c3ccco3)on2)cc1C was read as CYP2C19 act 1.2, CYP2C19 inh -17.9, CYP2C9 act 1.5, PLAP act 1 and CYP2C9 inh -50.5.
Screening Cc1cccc(-c2nnc(SCC#N)n2Cc2ccccc2)c1 returned CYP2C19 act 0.2, CYP2C19 inh 77.1*, CYP2C9 act 0.5, PLAP act 1.2 and CYP2C9 inh 51.4*.
`Cn1cnnc1SCc1ccc(C(=O)n2ncc(C#N)c2N)cc1` gave CYP2C19 act 1, CYP2C19 inh -2.8, CYP2C9 act 1, PLAP act 1.1 and CYP2C9 inh -4.9.
Screening Cc1ccc2[nH]c(=O)c(C(c3nnnn3C(C)(C)C)N(Cc3ccco3)CC3CCCO3)cc2c1 (stereo not given) returned CYP2C19 act 0.9, CYP2C19 inh 8.9, CYP2C9 act 1, PLAP act 1.1 and CYP2C9 inh 3.6.
Screening Cc1cc(/C=C(/C#N)c2nc3ccccc3[nH]2)c(C)n1-c1cccc([N+](=O)[O-])c1 returned CYP2C19 act 0.6, CYP2C19 inh 40.1, CYP2C9 act 0.2, PLAP act 1.5 and CYP2C9 inh 80.6*.
For CC(C(N)=O)N1C(=O)C2C3C=CC(C3)C2C1=O (stereo not given) the results were CYP2C19 act 1.2, CYP2C19 inh -17.5, CYP2C9 act 1.1, PLAP act 0.9 and CYP2C9 inh -14.6.
For CS(=O)(=O)c1cccc(C(=O)NCc2ccccc2)c1 the results were CYP2C19 act 0.7, CYP2C19 inh 33.9, CYP2C9 act 0.8, PLAP act 1.2 and CYP2C9 inh 15.0.
For CCOCCCNC(=O)CCNC(=O)c1cc(OC)c(OC)c(OC)c1 the results were CYP2C19 act 1, CYP2C19 inh -4.2, CYP2C9 act 1.1, PLAP act 1 and CYP2C9 inh -12.4.
Screening CC1(C)Cc2nc(N3CCOCC3)c(C#N)cc2CO1 returned CYP2C19 act 0.9, CYP2C19 inh 11.6, CYP2C9 act 1, PLAP act 1 and CYP2C9 inh 3.5.
For CCOC(=O)c1ccc(NC(=O)NC2CCN(CC(=O)NCc3ccc4c(c3)OCO4)CC2)cc1 the results were CYP2C19 act 1, CYP2C19 inh 3.5, CYP2C9 act 0.9, PLAP act 1.1 and CYP2C9 inh 9.7.
For CC1=NN(c2ccc(C)c(C)c2)C(=O)C1C(c1cccc(O)c1)C1C(=O)N(c2ccc(C)c(C)c2)N=C1C (stereo not given) the results were CYP2C19 act 0.8, CYP2C19 inh 24.1, CYP2C9 act 0.4, PLAP act 1.2 and CYP2C9 inh 60.6*.
For Cc1nc2nc[nH]n2c(=O)c1NC(=O)CC12CC3CC(CC(C3)C1)C2 the results were CYP2C19 act 1, CYP2C19 inh -2.6, CYP2C9 act 1, PLAP act 1.1 and CYP2C9 inh 4.1.
`CCOc1cc(-c2nc(-c3ccncc3)no2)cc(OCC)c1OCC` gave CYP2C19 act 0.4, CYP2C19 inh 61.2*, CYP2C9 act 0.2, PLAP act 1.1 and CYP2C9 inh 76.7*.
Screening Brc1ccc(-c2nnc3n2CCCCC3)cc1 returned CYP2C19 act 0.8, CYP2C19 inh 21.5, CYP2C9 act 1, PLAP act 0.9 and CYP2C9 inh -3.4.
`Cc1nc(N2CCN(Cc3ccccc3)CC2)nc2c1C(=O)CC(c1ccco1)C2` (stereo not given) gave CYP2C19 act 0.6, CYP2C19 inh 40.2, CYP2C9 act 0.5, PLAP act 1.4 and CYP2C9 inh 54.3*.
NC(=O)c1ccccc1N/C=C/C(=O)c1ccccc1 was read as CYP2C19 act 0.3, CYP2C19 inh 74.4*, CYP2C9 act 0.6, PLAP act 1 and CYP2C9 inh 44.6.
CCOc1ccccc1N(C(=O)CNS(=O)(=O)c1ccccc1)C(CC)C(=O)NCc1ccco1 (stereo not given) was read as CYP2C19 act 0.8, CYP2C19 inh 16.4, CYP2C9 act 0.8, PLAP act 1.5 and CYP2C9 inh 16.0.
CCCCN(C)CCNC(=O)c1ccc2c(c1)NC(=O)C(N1CCCCC1)S2 (stereo not given) was read as CYP2C19 act 1.1, CYP2C19 inh -9.0, CYP2C9 act 0.9, PLAP act 1.5 and CYP2C9 inh 5.0.
For CCCN(CCC)C(=O)CC(c1ccccc1)c1cc(Br)ccc1O (stereo not given) the results were CYP2C19 act 0.6, CYP2C19 inh 43.4, CYP2C9 act 0.6, PLAP act 1.4 and CYP2C9 inh 42.2.
Screening O=C(Nc1ccc(Br)cc1)N1CCCCCCC1 returned CYP2C19 act 0.1, CYP2C19 inh 92.7*, CYP2C9 act 1, PLAP act 1 and CYP2C9 inh -3.6.
Cc1ccc(-c2nnc(-c3ccc(NC(=O)Cc4cccs4)cc3)o2)cc1 was read as CYP2C19 act 0.5, CYP2C19 inh 53.0*, CYP2C9 act 0.2, PLAP act 1.1 and CYP2C9 inh 83.5*.
COC(=O)C1=C(C)NC2=C(C(=O)C(C(=O)OC)C(c3ccc(OC)cc3)C2)C1c1ccccn1 (stereo not given) was read as CYP2C19 act 0.9, CYP2C19 inh 5.4, CYP2C9 act 1, PLAP act 1.1 and CYP2C9 inh 4.9.
Screening CCCC(c1nnnn1CS(=O)(=O)c1ccc(C)cc1)N1CCN(c2ccccc2)CC1 (stereo not given) returned CYP2C19 act 0.7, CYP2C19 inh 26.7, CYP2C9 act 0.4, PLAP act 0.9 and CYP2C9 inh 61.6*.
Screening O=C(O)c1ccnc(C(=O)O)c1 returned CYP2C19 act 1.1, CYP2C19 inh -11.7, CYP2C9 act 1.1, PLAP act 1.2 and CYP2C9 inh -8.8.
`CCCCN1C(=O)c2ccc(C(=O)Nc3c(N)n(CCCC)c(=O)n(C)c3=O)cc2C1=O` gave CYP2C19 act 0.9, CYP2C19 inh 8.5, CYP2C9 act 0.4, PLAP act 1.1 and CYP2C9 inh 56.5*.
Cn1cccc1C(=O)NC(=O)CSc1nnc(C2CC2)n1-c1ccccc1 was read as CYP2C19 act 0.4, CYP2C19 inh 55.2*, CYP2C9 act 0.9, PLAP act 1 and CYP2C9 inh 7.4.
`Cc1ccc2c(CC(=O)NCC3COc4ccccc4O3)coc2c1` (stereo not given) gave CYP2C19 act 0, CYP2C19 inh 99.7*, CYP2C9 act 0, PLAP act 1.6 and CYP2C9 inh 95.3*.
c1ccc(Cn2c(CNc3nc4ccccc4n3CCN3CCOCC3)nc3ccccc32)cc1 was read as CYP2C19 act 0.1, CYP2C19 inh 89.6*, CYP2C9 act 0.1, PLAP act 2.8* and CYP2C9 inh 91.3*.
Screening c1ccc(C(c2ccccc2)N2CCN(Cc3nnnn3C3CCCC3)CC2)cc1 returned CYP2C19 act 0, CYP2C19 inh 96.5*, CYP2C9 act 0, PLAP act 1.6 and CYP2C9 inh 97.7*.
Cc1cc(C)nc(SCNC(=O)c2ccc(F)cc2)n1 was read as CYP2C19 act 0.4, CYP2C19 inh 62.3*, CYP2C9 act 1.3, PLAP act 1.1 and CYP2C9 inh -25.2.
Screening O=S(=O)(Nc1cccc(-c2nc3cccnc3s2)c1)c1ccc2c(c1)OCCO2 returned CYP2C19 act 1, CYP2C19 inh 2.7, CYP2C9 act 0.2, PLAP act 1.2 and CYP2C9 inh 84.6*.
